High-throughput results deposited in PubChem BioAssay by several laboratories.
The list is not random: actives were taken first. Their share in the collection is about 0.72%.
PKA-R2B act: activators of PKA-R2B holoenzyme, primary screen, biochemical, fluorescence polarization, Cy5-IP20, human; PKA-R2B holoenzyme dissociation; R2B truncated from residue 108, S112A mutant; 0% DMSO only, 100% 113 µM cGMP; activation, % at 11.4 µM; actives 0.079% (n = 340,000); AID 504700, 2011;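 active means activation above a cutoff set at the mean over all compounds plus 3 SD, cut at about 18% in these data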;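 further: higher means more holoenzyme dissociation and a rise in polarization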
PolyA inh: polyadenylation inhibitors in yeast reporter cells, primary screen, luminescence, S. cerevisiae. actives 0.02% (n = 300,000). activity score, % at 12 µM. AID 1875, 2009. S. cerevisiae SKY197-pL101 polyadenylation reporter, beta-gal luminescence; efflux-impaired pdr1/pdr3 knockout yeast; score 100 = 6 SD above DMSO;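 active means lowest replicate activity score at least 50, where 100 means six control SD above control mean; inconclusive means lowest score under 50 but half or more replicates reach 50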;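 further: yeast exposed to compound for 9 h at 30 °C; higher score means more reporter readthrough which indicates perturbed polyadenylation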
Neddyl block: inhibitors of cullin neddylation, primary screen, biochemical, TR-FRET, uHTS, NAE and Ubc12; calls only at 25 µM; actives 0.58% (n = 360,000); in the data active means inhibition above about 36%
Target sequence (P61081 whole entry, looked up): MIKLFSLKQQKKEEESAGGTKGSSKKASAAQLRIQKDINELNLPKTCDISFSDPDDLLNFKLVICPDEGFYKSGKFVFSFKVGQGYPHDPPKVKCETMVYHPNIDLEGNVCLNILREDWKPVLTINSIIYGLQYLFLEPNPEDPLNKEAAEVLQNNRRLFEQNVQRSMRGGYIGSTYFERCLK
Target sequence (Q13564 whole entry, looked up): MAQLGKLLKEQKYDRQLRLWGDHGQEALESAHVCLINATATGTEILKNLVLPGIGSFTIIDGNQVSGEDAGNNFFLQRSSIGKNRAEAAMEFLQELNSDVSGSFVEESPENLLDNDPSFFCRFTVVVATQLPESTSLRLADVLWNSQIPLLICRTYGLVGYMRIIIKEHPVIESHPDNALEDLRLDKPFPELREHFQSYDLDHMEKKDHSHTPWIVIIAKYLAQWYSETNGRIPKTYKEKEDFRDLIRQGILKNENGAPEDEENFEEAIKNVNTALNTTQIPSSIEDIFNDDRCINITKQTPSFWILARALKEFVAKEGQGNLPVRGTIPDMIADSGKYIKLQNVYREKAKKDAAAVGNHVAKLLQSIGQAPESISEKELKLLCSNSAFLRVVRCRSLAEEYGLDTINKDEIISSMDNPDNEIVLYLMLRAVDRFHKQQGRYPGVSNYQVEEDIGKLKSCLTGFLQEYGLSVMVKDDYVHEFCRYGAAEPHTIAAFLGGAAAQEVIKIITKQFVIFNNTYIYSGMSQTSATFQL
PKA-R1A act: activators of PKA-R1A holoenzyme, primary screen, biochemical, fluorescence polarization, Cy5-IP20, bovine R1A, mouse PKAc; activation, % at 11.4 µM; PKA-R1A dissociation; scaled: DMSO 0%, 113 µM cGMP 100%; cAMP-dependent protein kinase type I-alpha regulatory subunit (Bos taurus) + …; actives 0.083% (n = 340,000);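 active means percent activation above the mean of all tested compounds plus 3 SD, cut at about 19% in these data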;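 further: higher means more PKAc released from R1A so a rise in polarization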
Neddyl inh conf: blockade of NEDD8 conjugation to cullin – biochemical, TR-FRET, single concentration, confirmation; TR-FRET cullin neddylation biochemical assay; calls only at 25 µM; shares compounds with Neddyl block; actives 13% (n = 1,800); AID 652217, 2013; in the data active means inhibition above about 40%;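 further: neddylation substrate is the cullin 1 ring ligase complex with SKP2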
The depositor's hits bear a star; i = inactive; u = inconclusive; x = no result given; + = active, no number; ! = not active in a repeat.

SMILES	PKA-R2B act	PolyA inh	Neddyl block	PKA-R1A act	Neddyl inh conf
CCS(=O)(=O)Nc1ccc(-c2nnc(SCC(=O)OC)o2)cc1	-1	-5	i	-6	x
CCOC(=O)N/N=C(/C)c1ccc(N2C(=O)C3CCCCC3C2=O)cc1 (stereo not given)	-12	-8	i	1	x
COc1ccc(C(=O)NCc2nnc(SCC(=O)NC3CCCC3)o2)cc1	-4	12	i	-13	x
Cc1cnc(NC(=O)c2ccc(-c3nc4ccccc4s3)o2)s1	-2	-26	+	1	i
Nc1ncnc2c1ncn2[C@@H]1O[C@H](COS(=O)(=O)O)[C@@H](O)[C@H]1O	-4	x	+	3	x
Cn1c(SCC(=O)Nc2ccccc2Cl)nnc1C1CC1	-4	7	i	4	x
O=C1NC[C@@H](CCCCN2CCN(Cc3ccccc3)C(=O)C2=O)N(CC2CCCCC2)C1=O	x	x	i	x	x
CCOC(=O)Cn1nc(/C=C/c2ccccc2)ccc1=O	-1	5	+	-11	+
O=C(COC(=O)/C=C/c1ccccc1)NNC(=O)c1ccccc1F	-5	x	i	0	x
Cc1ccc(-c2nnc(Nc3ccc(CC(N)=O)cc3)c3ccccc23)cc1S(N)(=O)=O	0	-11	i	-2	x
CC1(C)CC(=O)C(C(=O)c2ccccc2)C(=O)C1	-10	-6	i	-2	x
C=CCN(CC=C)Cc1c(C)[nH]c2ccc(C(=O)OCC)cc2c1=O	-9	10	+	-2	i
COc1cc(/C=N/NC(=O)c2cc(-c3ccco3)nc3ccccc23)cc(OC)c1O	-7	-6	i	-18	x
Nc1ncnc2c1ncn2[C@@H]1O[C@H](COP(=O)(O)O)[C@@H](O)[C@H]1O	3	16	+	8	+
O=C(O)COc1ccc(/C=N/NC(=O)C(O)(c2ccccc2)c2ccccc2)cc1	-4	-17	i	-9	x
Cc1ccc(NC(=O)c2cc3ccccc3cc2O)cc1	-2	8	+	0	i
O=c1cc(O)cc2n1CCC2	x	x	i	x	x
COc1ccc2sc(-c3ccccc3OC)c(C#Cc3cncn3C)c2c1	1	x	i	-11	x
COc1cc(OC)cc(-n2c3nc4ccccc4nc3c3c(=O)n(CC4CCCO4)cnc32)c1 (stereo not given)	x	-6	x	x	x
Cc1ccc(/C=N/NC(=O)c2cccc(S(=O)(=O)Nc3cccc(Cl)c3)c2)o1	-5	-9	+	-12	i
O=C(COc1ccc2c3c(c(=O)oc2c1)CCCC3)NCCN1CCOCC1	4	-4	+	-5	i
CCCCn1c(=NC(=O)c2cccnc2)c(C(=O)OCC)cc2c(=O)n3ccccc3nc21	-8	3	x	-12	x
COc1cc(/C=N\NC(=O)c2ccc(-c3ccccc3)cc2)cc(Br)c1O	-13	-12	+	-9	i
NC(=O)/C(=C/c1ccco1)C(N)=S	-9	8	+	-13	i
c1csc(-c2nc3nc4ccccc4nc3n2Cc2ccc3c(c2)OCO3)c1	-1	x	+	3	i
SMILES	PKA-R2B act	PolyA inh	Neddyl block	PKA-R1A act	Neddyl inh conf
O=C(O)CNS(=O)(=O)c1ccc2[nH]c(=O)c(=O)[nH]c2c1	-5	9	+	-11	i
Cc1ccccc1-c1n[nH]c(=S)n1/N=C/C=C/c1ccco1	-5	0	+	-4	x
CC(=O)c1ccc(C(=O)Nc2ccc3c(c2)C(=O)NC3=O)cc1	-5	-11	+	4	i
COc1cccc(CNC(=O)COC(=O)c2ccc(Cl)s2)c1	-3	x	i	-4	x
O=C(CCCn1c(=S)[nH]c2cc3c(cc2c1=O)OCO3)NCc1cccc(Cl)c1	8	1	i	-1	x
C/C(=N\NC(=O)c1cccc(S(=O)(=O)Nc2cccc(Cl)c2)c1)c1cccs1	7	-2	+	2	i
CC(C)C[C@H]1CN([C@@H](Cc2ccc(O)cc2)CN2CCCC2CN2C(=S)NC[C@@H]2Cc2ccccc2)C(=S)N1CC1CCCCC1 (stereo not given in full)	x	x	i	x	x
CSc1ccc(CCNC(=O)CN2C(=O)c3cccnc3Oc3ccc(C)cc32)cc1	16	7	i	-16	x
Cc1cccc(NC(=O)c2ncn3c2C(=O)N(C)CC3)c1	7	x	i	0	x
C/C(=N\NC(=O)c1ccc(CSc2cccc3cccnc23)cc1)C1CCCCC1	2	8	+	-5	i
CC(C(=O)NCCc1ccccc1)N1c2cccc3cccc(c23)S1(=O)=O (stereo not given)	2	3	i	8	x
CSc1nc(N)c(C(=O)N(c2ccccc2)c2ccccc2)s1	-4	x	i	-8	x
CCOc1ccc(C2=Nn3c(nnc3-c3ccccc3OC)SC2)cc1	3	2	i	-6	x
COc1ccc(-c2cc3ccc(OCc4nn[nH]n4)cc3oc2=O)cc1OC	11	x	+	-2	+
C/C(=N/NC(=O)c1cc2ccccc2cc1O)c1ccco1	0	8	i	2	x
O=C(N/N=C/c1cc(Br)c(O)c(Br)c1)c1cc2c(ccc3ccccc32)o1	-12	x	+	-2	x
COc1ccc(-c2ccnc3cc(C(=O)O)nn23)cc1	-1	-7	+	5	x
CCOc1c(C)cc(-c2ncccc2O)cc1C	-4	14	+!	12	i
CCS(=O)(=O)c1ncc(Cl)c(C(=O)Nc2ccc(S(=O)(=O)N3CCC(C)CC3)cc2)n1	-5	-16	i	0	x
O=C(O)C1CCN(C(=O)COc2ccc3c4c(c(=O)oc3c2)CCC4)CC1	9	11	+	-10	i
Cc1ccc2nc(NC(=O)c3ccco3)sc2c1	2	-9	i	6	x
COc1cc(-c2cc3nc(C)c(C)c(=O)n3[nH]2)cc(OC)c1OC	2	3	+	-5	i
O=C(O)c1cc2cc(OCc3ccccc3)ccc2[nH]1	-6	1	+	-7	i
